Measurements as given in PubChem BioAssay (NCI).
Where “and” joins values, the source holds several entries; their conditions need not be identical. Identical values can stand only once. Compounds without any hit were thinned out: in the full panel of roughly 83,000, 20% have a hit.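 Cells were grown in 96-well plates and exposed to the test compound at a single concentration for 48 hours; results are reported as percent growth, with values below 10 considered active.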 Calls of active or inactive are those of the source.

These compounds were tested on BT-549 breast (assay: NCI-60 one-dose screen, 48 h (100 = growth as untreated, 0 = no growth, -100 = all killed)). Settings: 10 µM unless noted.

Compound | growth
Nc1nc(Nc2cccnc2)sc1C(=O)c1ccccc1F | 12.2% (inactive)
COCCOc1cc2ncnc(N3CCN(S(=O)(=O)c4ccccc4Cl)CC3)c2cc1OCCOC | 89.5% (inactive)
O=C1/C(=C/c2ccc(F)c(F)c2)CN(C(=O)C(Cl)Cl)C/C1=C\c1ccc(F)c(F)c1 | -98% (active)
O=C([C@H]1C[C@H]1c1ccc(S(F)(F)(F)(F)F)cc1)N1CCN(c2cc(Cl)ccc2C(F)(F)F)CC1 | 106% (inactive)
O=C(NNc1ccccc1)c1ncc[nH]1 | 101% (inactive)
COc1cccc(C2C(C#N)=C(N)Oc3cc(OCCCCCC[P+](c4ccccc4)(c4ccccc4)c4ccccc4)ccc32)c1 (configuration not stated) | -54.3% (active)
CCOC(=O)N(O)c1ccc(/C=C/c2ccccc2)cc1 | 78.1% (inactive) and 69.9% (inactive)
CN(C)CCN1C(=O)c2c(c3c4ccccc4n4c3c3c2c2ccccc2n3C2CC(O)C(O)C4(C)O2)C1=O (configuration not stated) | 62.9% (inactive)
O=C(CCCOc1ccc(Br)cc1)Nc1ncc(Cc2ccc(F)cc2)s1 | 82% (inactive)
COc1cc(NC2CCCCC2O)c2nc(-c3ccc(Cl)cc3)ccc2c1 (configuration not stated) | 108% (inactive) and 97.5% (inactive)
O=C(O)C1C2CCC1C(O)C2 (configuration not stated) | 98.2% (inactive) and 97.1% (inactive)
C=C1CC[C@@H]2[C@](C)(COC(C)=O)[C@H](OC(C)=O)CC[C@@]2(C)[C@@H]1CC(Nc1ccc(S(=O)(=O)Nc2nccs2)cc1)C1=CCOC1=O (some centres not stated) | -23.5% (active)
Nc1nc(Nc2ccc(F)cc2)nn1C(=O)c1cc(Cl)ccc1Cl | 80% (inactive)

The compounds below were run on MDA-MB-435 melanoma in the same assay as above. Settings: 10 µM unless noted.

Compound | growth
CN(C)C(=O)c1cc2cnc(Nc3ccc(-c4csc5c(=S)cc(N6CCOCC6)oc45)cc3)nc2n1C1CCCC1 | 17.3% (inactive)
CN1CCN(c2ccc(/C=C/C(=O)c3ccc(O)cc3)cc2)CC1 | 100% (inactive)
CC1(Cc2ccccc2)CC2=C(C(=O)O1)C(c1ccccc1)NC(=O)N2 (configuration not stated) | 99.4% (inactive)
CCCCn1c(C(=O)c2c[nH]c3ccccc23)n[nH]c1=S | 98.7% (inactive)
C=C(CN1CC=CCC1)[C@@H]1CC[C@]2(COC(C)=O)CC[C@]3(C)[C@H](CC[C@@H]4[C@@]5(C)CC[C@H](O)C(C)(C)[C@@H]5CC[C@]43C)[C@@H]12 | 99.2% (inactive)
O=C(Cn1cc(CN2CCN(c3ccnc4cc(Cl)ccc34)CC2)nn1)Nc1cccc([N+](=O)[O-])c1 | 98.7% (inactive)
Nc1n[nH]c2cccc(C#Cc3cccc(NC(=O)c4ccc(N5CCOCC5)c(C(F)(F)F)c4)c3)c12 | 19.2% (inactive)
COC1=CC(=O)C(OC)=C(O)C1=O | 101% (inactive)
CONC1=Nc2cc(NC(N)=NCc3ccccc3)c(N(C)C3CCCCC3)cc2OC1 | 73% (inactive)
Cc1ccc(NC(=O)c2ccc(CN3CCN(C)CC3)cc2)cc1Nc1nccc(-c2cccnc2)n1 | 92.6% (inactive) and 77.7% (inactive)
Fc1ccc(NC(c2ccc(F)cc2)C2CCN(CCCCc3ccccc3)CC2)cc1 (configuration not stated) | 43.8% (inactive)
COc1ccc2c(O)c(/C=C3\N=Nc4nc(C)ccc43)oc2c1CC1CCNCC1 | 42.7% (inactive)
COc1ccc(C(=O)N/N=C/c2ccc(O)cc2O)cc1Nc1ccnc(C(F)(F)F)c1 | 32.7% (inactive)
COc1cc(-c2[nH]ncc2Nc2ccc(Cl)cc2)cc(OC)c1OC | 55.5% (inactive)
Nc1ccc(S(=O)(=O)c2ccc(N)cc2)cc1 | 94.6% (inactive)
C/C(=C(\c1ccc(OCCN2CCOCC2)cc1)c1ccc(OC(=O)C2CCCCC2)cc1)c1ccc(Cl)cc1 | 94.4% (inactive)
CCN(CC)CCOc1ccc(/C(=C(\Cl)c2ccccc2)c2ccccc2)cc1 | 7.34% (active)
CSc1nnc(-c2cc3c([nH]c4ccccc43)c(-c3cccc(O)c3)n2)n1-c1ccc(C)cc1 | -49.5% (active)
COc1ccc(/C(C)=C(\c2ccc(OCCN3CCCCCC3)cc2)c2ccc(OC(=O)C3CCCCC3)cc2)cc1 | -77.1% (active)
N=C1/C(=C2\NC3C=CC=CC3S2)C(c2ccc(Cl)cc2)C2C(=O)N(c3ccccc3)C(=S)N12 (configuration not stated) | 108% (inactive)
Nc1nc(Nc2cccnc2)sc1C(=O)c1ccccc1F | 39.2% (inactive)
O=C1/C(=C/c2ccc(F)c(F)c2)CN(C(=O)C(Cl)Cl)C/C1=C\c1ccc(F)c(F)c1 | -94.8% (active)
O=C(NNc1ccccc1)c1ncc[nH]1 | 24.2% (inactive)
COc1cccc(C2C(C#N)=C(N)Oc3cc(OCCCCCC[P+](c4ccccc4)(c4ccccc4)c4ccccc4)ccc32)c1 (configuration not stated) | -77.6% (active)
CCOC(=O)N(O)c1ccc(/C=C/c2ccccc2)cc1 | 84.6% (inactive) and 84.1% (inactive)
O=C(CCCOc1ccc(Br)cc1)Nc1ncc(Cc2ccc(F)cc2)s1 | -27.2% (active)
O=C(O)C1C2CCC1C(O)C2 (configuration not stated) | 106% (inactive)
C=C1CC[C@@H]2[C@](C)(COC(C)=O)[C@H](OC(C)=O)CC[C@@]2(C)[C@@H]1CC(Nc1ccc(S(=O)(=O)Nc2nccs2)cc1)C1=CCOC1=O (some centres not stated) | -8.31% (active)
Nc1nc(Nc2ccc(F)cc2)nn1C(=O)c1cc(Cl)ccc1Cl | 88.8% (inactive)
